Integrin act MD: activates integrin-mediated alleviation for muscular dystrophy; alpha7betagal myoblasts, beta-gal FDG fluorescence, 48 h; Potency, µM (top dose mostly 38.3 µM), usual class: activators; actives 0.064% (n = 350,000); AID 624291; also: nearly all actives have a fitted effect of over 60% in size
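Alpha7betagal+/- myoblasts (passage 13) were plated 16-24 hr, then exposed to compounds (1:260 dilution of DMSO stock) for 48 hours at 37C. After MPER lysis, β-galactosidase reporter activity was read as FDG fluorescence (ex 480/em 540) after 30 minutes.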
PKM2 activator: increases activity of human pyruvate kinase M2; P14618; purified PKM2, Kinase-Glo ATP luminescence, activation; response scale: 0% is enzyme alone, no compound; Potency, µM (highest dose often 57.5 µM), actives largely listed as activators; actives 0.34% (n = 260,000); also: nearly all actives have a fitted effect of over 55% in size
Target sequence (P14618 whole entry, looked up): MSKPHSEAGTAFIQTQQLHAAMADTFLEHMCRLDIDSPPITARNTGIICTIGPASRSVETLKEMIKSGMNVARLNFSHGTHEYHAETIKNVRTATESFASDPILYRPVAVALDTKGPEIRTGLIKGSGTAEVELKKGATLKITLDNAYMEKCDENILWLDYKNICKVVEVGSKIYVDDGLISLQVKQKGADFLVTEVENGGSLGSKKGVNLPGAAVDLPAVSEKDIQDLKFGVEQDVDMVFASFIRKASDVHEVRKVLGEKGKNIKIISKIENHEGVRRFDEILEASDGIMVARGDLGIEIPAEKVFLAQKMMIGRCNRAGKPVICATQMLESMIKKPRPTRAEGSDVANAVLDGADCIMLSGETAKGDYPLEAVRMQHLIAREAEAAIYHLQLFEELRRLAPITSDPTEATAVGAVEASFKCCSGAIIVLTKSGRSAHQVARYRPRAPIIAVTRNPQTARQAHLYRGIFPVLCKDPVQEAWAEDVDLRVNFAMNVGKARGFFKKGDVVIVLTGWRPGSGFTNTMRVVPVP
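Purified hPK-M2 (>95% pure) converted ADP (0.1 mM final) to ATP with 0.5 mM PEP in 50 mM imidazole pH7.2, KCl, MgCl2, Tween 20, BSA; 1 h at room temperature. ATP detected by Kinase-Glo luminescence.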
Apoferritin bind: candidate novel general anesthetic via apoferritin binding; P02791; apoferritin/1-aminoanthracene competitive binding, fluorescence; Potency, µM (series often up to 77.5 µM), hits mostly inhibitors; actives 0.074% (n = 350,000); also: nearly all actives have a fitted effect of over 20% in size
Target sequence (P02791 2-175 limits assumed): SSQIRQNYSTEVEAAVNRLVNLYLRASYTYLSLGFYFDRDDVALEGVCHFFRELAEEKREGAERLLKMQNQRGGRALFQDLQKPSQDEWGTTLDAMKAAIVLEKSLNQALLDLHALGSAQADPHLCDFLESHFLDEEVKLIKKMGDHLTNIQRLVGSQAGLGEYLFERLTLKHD
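Horse-spleen apoferritin (10 uM) in 50% saturated 1-aminoanthracene in PBS was incubated 10 min at room temperature with compound. Fluorescence (ex 380, em 535 nm) was normalized to free and bound 1-AMA, with concentration-response fitted by a four-parameter Hill equation.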
BRCA1 expr up: increases BRCA1 expression | MCF7-BRCA1-FFLuc reporter, luminescence, 48 h; response scale: scaled: vehicle 0%, 10 µM genistein 100% | actives 1.1% (n = 380,000) | Potency, µM (doses to about 46.1 µM), hits mostly activators; also: nearly all actives have a fitted effect of over 80% in size
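Luminescence from a BRCA1-driven firefly luciferase in MCF7 cells was read after 48 h compound exposure at 37 C. Data normalized against DMSO and a 10microM genistein activation control, then curve-fitted across the titration.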
IL-2 act: activates IL-2 in a cell-based reporter assay; IL-2 activation reporter assay, cell-based qHTS; stimulated with anti-CD3/CD4/CD28 beads; in transgenic mouse T cells; AID 652025; actives 0.065% (n = 360,000); activation, % (series mostly up to about 46 µM); in the data active = activation above about 50%; inconclusive = mostly about 30% to 49%
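Screening format: compound pinned onto unstimulated transgenic mouse T cells, 60 min incubation, then anti-CD3/anti-CD4/anti-CD28 bead stimulation for 18 hours at 37 degrees C, followed by EGFP and DsRed detection.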
Hits are given with their value; – = inactive; ? = inconclusive; · = not tested or not shown; [ ] = remark or other dose. Compounds with a hit are over-represented: about 1.3% of the library has one in this group of screens. Unless noted, calls follow the shape of the dose curve; as a rule, active = well fitted curve in the direction sought with a large enough effect; inconclusive = small, poorly fitted or top-dose-only effect, or another doubt; inactive = no such curve, though single readings can be large; an effect the other way counts as inactive or inconclusive.

SMILES	Integrin act MD	PKM2 activator	Apoferritin bind	BRCA1 expr up	IL-2 act
CC1CCc2c(sc(NC(=O)C3=COCCO3)c2C(N)=O)C1 (stereo not given)	–	·	·	7.08µM	–
CCOC(=O)c1cnc(SCC(=O)c2ccc(Cl)cc2)nc1N	–	–	?	–	–
O=[N+]([O-])c1ccc(/C=C2\C=Cc3ccccc32)cc1	·	·	·	–	·
CC(=O)c1c(C)[nH]c2ccc(OCC(O)CNCCc3ccccc3)cc12 (stereo not given)	·	·	·	–	·
CC(C)CNc1ncnc2oc(-c3ccco3)c(-c3ccco3)c12	·	·	·	–	·
CC1OC1c1ccc(-c2ccc(C3OC3C)cc2)cc1 (stereo not given)	–	·	·	5µM	–
O=C(Nc1cccc2cccnc12)c1c(Cl)cc(Cl)cc1Cl	·	·	·	–	·
CC1CCC(NC(=S)NCCN(C)C)CC1 (stereo not given)	–	–	–	–	–
CCCn1[nH]cc(SC)c(=O)c1=O	–	–	–	–	51.3
O=C(CSc1nnc(C2CC2)n1C1CC1)c1ccc(Br)s1	–	·	·	–	–
Cc1ccc(CN2CCCn3nc(C(=O)NCCC(C)C)cc3C2=O)cc1	·	·	–	·	·
N#Cc1c(N)n(CCNC(=O)c2ccccc2)c2nc3ccccc3nc12	–	18µM	–	–	–
C/C(=N\NC(=O)c1cccs1)c1c(O)cc(C)oc1=O	–	–	–	3.5µM	–
N/C(=N\OC(=O)c1ccc2c(c1)OCO2)c1ccc(Cl)cc1	–	–	–	8.91µM	–
Cc1sc2nc(CN3CCN(c4ccc(O)cc4)CC3)[nH]c(=O)c2c1C	–	1.26µM	–	–	–
Cc1ccsc1/C=N/N=C/c1sccc1C	?	–	?	2.24µM	–
O=C(NN=C1CCN(Cc2ccccc2)CC1)c1ccccc1O	–	–	–	–	–
Cc1ccc(C(=O)Cn2nnc3ccccc32)cc1	–	–	–	4.47µM	–
CCCCc1ccc(-n2nc3ccc(NC(=O)c4cc5ccccc5o4)cc3n2)cc1	·	·	–	·	·
O=C(Nc1ccc2nc(-c3ccc(Br)o3)[nH]c2c1)c1cccs1	–	–	–	10µM	–
Cc1cc(NC(=O)CSc2ncccn2)no1	–	–	–	–	–
Cc1ccc(NS(=O)(=O)c2ccc3c(c2)oc(=O)n3C)cc1	–	–	–	–	–
N#Cc1ccccc1NC(=O)CSc1nccn1CCc1ccccc1	–	–	–	11.2µM	–
COc1cccc(OCc2nc3ccccc3n2C)c1	·	·	–	·	·
O=C(c1cccs1)N1CCc2ccccc21	–	–	?	7.9µM	–
SMILES	Integrin act MD	PKM2 activator	Apoferritin bind	BRCA1 expr up	IL-2 act
O=C(NC1CCCC1)C(c1ccncc1)N(Cc1ccccc1)C(=O)c1ccc(-c2ccccc2)[nH]1 (stereo not given)	–	–	–	–	–
Cc1ccc(-c2csc(Nc3ccc(S(N)(=O)=O)cc3)n2)o1	–	10µM	–	?	–
CCC1(C)NC(c2ccc3c(c2)OCO3)=CC(c2ccccc2O)N1 (stereo not given)	·	·	·	–	·
O=C1Nc2ccccc2/C1=C\C(=O)c1ccccc1	–	·	–	–	–
CCOc1ccc(C(=O)Nc2ccc(Cl)cn2)cc1Cl	–	–	–	6.31µM	–
CN(C)CCN(C(=O)C1CCCCC1)c1nc2cc3c(cc2s1)OCCO3	–	·	·	11.2µM	–
O=C(Nc1ccc(N2CCN(C(=O)c3ccccc3F)CC2)cc1)c1cncc(Br)c1	13µM	–	–	–	–
CN(C(=O)CSc1ncnc2sccc12)C1CCCCC1	–	·	·	4µM	–
CC(=O)N1CCC(C(=O)Nc2nnc(C(C)C)s2)CC1	·	·	·	–	·
COn1c(-c2ccc(Cl)cc2)nc2ncccc21	–	·	–	7.08µM	–
S=c1[nH]cnc2sc(-c3ccccc3)cc12	–	–	–	11.2µM	–
O=C(CCOc1ccccc1)NO	·	·	·	–	·
CCCCNC(=O)CO/N=C(\C)c1cc2ccccc2o1	–	–	–	–	–
O=[N+]([O-])c1cccc(-c2ccc(SCc3ccccn3)nn2)c1	–	–	?	6.31µM	–
CC[n+]1c(/C=C/c2c[nH]c3ccccc23)ccc2cc(C)ccc21	–	–	?	–	68.1
COc1cccc(/C=C/C(=O)OCC(=O)c2ccc(C)c(C)c2)c1OC	–	·	·	–	–
Cn1cccc1-c1nc2ccc(NC(=O)c3cccs3)cc2[nH]1	–	–	–	?	–
CC(C)(C)C(=O)Nc1ccc2c(c1)C(=O)C(=O)c1ccccc1-2	·	·	·	–	·
Fc1ccccc1CSc1nc2ncc(Br)cc2[nH]1	–	–	–	11.2µM	–
COc1cc2c(NC3CCN(C(C)C)CC3)nc(N3CCCN(C)CC3)nc2cc1OCCOCCN1CCCC1	·	·	·	–	·
O=C(Cn1nnc2ccccc21)c1ccc(Br)cc1	–	–	–	?	–
CC(=O)N1CCCC1c1nc2ccccc2n1Cc1ccccc1Cl (stereo not given)	·	·	–	–	·
O=C(CNS(=O)(=O)c1cccs1)N1CCN(c2ccccn2)CC1	–	22µM	–	–	–
Cc1ccc2c(c1)nc(SCC(O)c1ccc(Br)cc1)n2C (stereo not given)	·	·	–	·	·
CCOc1ccc(S(=O)(=O)N2CCN(c3nc(-c4ccccc4)nc4ccccc34)CC2)cc1	·	·	·	–	·
SMILES	Integrin act MD	PKM2 activator	Apoferritin bind	BRCA1 expr up	IL-2 act
O=C(CCCc1ccccc1)Nc1cccc([N+](=O)[O-])c1	–	–	?	13µM	–
O=C(NCc1ccc(F)cc1)c1c2c(nc3ccccc13)CCC2	–	–	–	14µM	–
O=C(Nc1cccc(O)c1)c1ccc([N+](=O)[O-])cc1Cl	–	–	–	5µM	–
Cc1cc(OCCn2c(CCNC(=O)C3CCCCC3)nc3ccccc32)ccc1Cl	·	·	–	–	·
COc1ccccc1-c1coc2c(CN3C(C)CCCC3C)c(O)ccc2c1=O (stereo not given)	2.2µM	–	–	–	–
O=S(=O)(NCCNCC=Cc1ccc(Br)cc1)c1cccc2cnccc12	·	·	·	–	·
COC(=O)[C@@]1(Cc2ccc(F)cc2)[C@H]2c3cc(C(=O)N(C)C)n(Cc4ccccc4)c3C[C@H]2CN1C(=O)c1ccccc1	–	–	–	–	–
CCn1c(Cl)c(C=O)s/c1=N\S(=O)(=O)c1ccccc1	–	15.8µM	–	–	–
COc1ccc(C(=O)O/N=C(\N)c2ccc(Cl)cc2)cc1	–	·	–	2.51µM	–
O=C(Nc1ccccn1)c1ccc([N+](=O)[O-])cc1Cl	–	–	–	–	–
Clc1ccccc1CONc1ncnc2nonc12	–	15.8µM	–	10µM	–
